Pf growth 48h: inhibits P. falciparum growth in the first generation, 48 h; P. falciparum luciferase growth in erythrocytes, 48 h; Potency, µM (highest dose often 28.7 µM), inactives show at the top dose activity change, negative = inhibition, hits mostly inhibitors; actives 5.9% (n = 310,000); AID 504832; active = well fitted inhibition curve with a large enough effect; inconclusive = small, poorly fitted or top-dose-only effect, or another doubt; inactive = no such curve, though single readings can be large or run the other way; also: potency is read from the fitted curve at half-maximal effect; % is scaled to controls: 0 for no effect and ±100 for the full control effect
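Parasite viability was followed by luminescence of a genomically integrated firefly luciferase. Cultures held 0.1% parasitemia at 2% hematocrit (final), incubated under 5% CO2 at 37 C.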
Pf growth 96h: inhibits malaria parasite growth, 96 h | P. falciparum luciferase reporter growth, 96 h | Potency, µM (series often up to 28.7 µM), for inactives: at the highest dose activity change, negative = inhibition, hits mostly inhibitors | actives 6.9% (n = 320,000) | AID 504834; active = well fitted inhibition curve with a large enough effect; inconclusive = small, poorly fitted or top-dose-only effect, or another doubt; inactive = no such curve, though single readings can be large or run the other way; also: potency is read from the fitted curve at half-maximal effect; % is scaled to controls: 0 for no effect and ±100 for the full control effect
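96 h incubation, 37 C, 5% CO2, of luciferase-reporter P. falciparum-infected RBCs (2% hematocrit, 0.05% parasitemia final) with test compounds; endpoint luminescence.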
SARS PLpro yeast: blocks SARS-CoV papain-like protease in a yeast assay; S. cerevisiae expressing SARS-CoV PLpro, growth rescue; Potency, µM (doses to about 32.9 µM), without a hit: at the highest dose activity, positive = growth rescue, usual class: activators; actives 0.19% (n = 330,000); AID 485353; also: potency is read from the fitted curve at half-maximal effect; 0% is about no effect; nearly all actives have a fitted effect of over 55% in size
Shiga toxin inh: Shiga toxin inhibition | actives 9.2% (n = 290,000) | inhibition, % at 38.7 µM | AID 2315 | Vero cells, Shiga toxin protein synthesis inhibition reporter; in the data active = inhibition mostly above about 28%, no sharp cut-off; inactive = mostly below about 43%; also: 0% is about no effect
Cycloheximide cs: counter-screen for Shiga toxin inhibitors: cycloheximide protein synthesis inhibition; max response, %; cell reporter, cycloheximide protein synthesis inhibition counterscreen; actives 12% (n = 300,000); AID 2314; in the data active = max response mostly above about 13%, no sharp cut-off; inactive = mostly below about 14%; also: read at 38.3 µM for the half of the compounds with a filed dose; 0% is about no effect
NS1 inh: blocks influenza NS1 protein function | Potency, µM (top dose mostly 46.1 µM), for the others: top-dose activity, positive = more growth | actives 0.4% (n = 270,000) | AID 2326; also: potency is read from the fitted curve at half-maximal effect; actives are rising curves; nearly all actives have a fitted effect of over 50% in size
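A cell-based growth assay was used: compounds that relieve NS1-induced slow growth of budding yeast raise OD600. Assay medium was yeast nitrogen base with ammonium sulphate and -URA supplement, pH 6.0, with 2% galactose.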
Starred values were filed as active, the others as inactive; i = inactive; ? = inconclusive; . = no result given; [ ] = dose if it differs, or a comment. An excerpt weighted towards active compounds, which were near 21% of everything screened. Unless noted, calls follow the shape of the full dose curve.

SMILES	Pf growth 48h	Pf growth 96h	SARS PLpro yeast	Shiga toxin inh	Cycloheximide cs	NS1 inh
COc1ccc(-n2c(SCC3OCCO3)nc3c(sc(=S)n3-c3ccccc3)c2=O)cc1OC	-19%	-56%	-1%	-1	10	.
COc1ccccc1-n1cc2c([N+](=O)[O-])cc([N+](=O)[O-])cc2n1	?	17%	-2%	-7	1	0%
NC(=O)c1cccc2c1C(=O)N(C1CCCCC1)C2	5%	9.3µM*	-22%	-13	12	-3%
O=C(O)CCCNc1ccc(S(=O)(=O)N2CCCCC2)cc1	19%	-5%	0%	6	-4	-7%
CCOc1cccc2sc(N3CCN(C(=O)c4ccc5ncsc5c4)CC3)nc12	?	12µM*	-4%	.	.	.
CN1C(=O)C(CC(=O)NC2CCCCC2)SC1=Nc1ccccc1 (stereo not drawn)	6%	5%	1%	5	1	5%
O=C(O)c1ccc(-c2ncc[nH]2)cc1	?	?	0%	-17	-2	.
Cc1cc(NC(=O)NN2CCOCC2)nn1-c1c(Cl)cccc1Cl	7%	-1%	-1%	-8	-2	5%
COc1ccc(-c2c(C#Cc3ccsc3)c3ccccc3n2C)cc1	?	3.3µM*	-14%	39*	23*	?
CC(=O)Nc1ccc2c(CSc3nnc(N)s3)cc(=O)oc2c1	-17%	?	-3%	9	5	?
Cc1ccc(N(CC(=O)NC2CCCC2)C(=O)c2nsc(Cl)c2Cl)cc1	-13%	?	-3%	29*	30*	1%
COc1cccc(CN2CC(C(=O)NCCC3=CCCCC3)CCC2=O)c1 (stereo not drawn)	0%	15%	15%	17	19	3%
COc1cc(/C=N/NC(=O)c2ccc(F)cc2)ccc1OC(=O)c1ccco1	48%	55%	9%	52	21*	-26%
COc1ccc(C2c3cc(OC)c(OC)cc3CCN2C(=O)c2ccccc2)cc1OC (stereo not drawn)	?	2.1µM*	?	3	-1	3%
O=C(COC(=O)c1ccco1)NCc1ccccc1Cl	5%	11%	-1%	86*	32*	.
CSc1nc(-c2ccccc2)nc(NC(C)=O)c1C(C)=O	6%	?	-1%	25	-2	.
CN(C)S(=O)(=O)Nc1ccc(NS(=O)(=O)N(C)C)c(S(=O)(=O)c2ccccc2)c1	3%	.	1%	-5	-6	-13%
Cc1sc2nc(C(C)C)nc(SCC(=O)N3CCN(C(=O)c4ccco4)CC3)c2c1C	13µM*	11%	15%	-3	-5	-65%
COc1cc(OC)cc(-c2c(-c3cccs3)c3cc(-c4cnc(N)nc4)ccc3n2C)c1	.	.	-7%	.	.	.
Cc1cccc(N2CCN(C(=O)CNC(=O)c3ccccc3)CC2)c1C	-25%	-25%	0%	63*	33*	-2%
Cc1ccc(-n2nc3c(=O)n(CC(=O)NCCCc4ccccc4)nc(C)c3c2C)cc1	13%	?	-5%	-3	-4	8%
O=C(N/N=C/c1ccc2c(c1)OCO2)c1ccc(NC(=O)c2ccc(F)cc2)cc1	2.3µM*	-14%	7%	55	10	10%
O=c1c(O)c(-c2ccc(O)c(O)c2)oc2cc(O)cc(O)c12	?	-5%	-4%	25	30*	-8%
Cn1c(Cc2cccs2)nnc1SCc1nc2ccccc2[nH]1	-21%	9%	-9%	17	-1	-5%
O=C(COC(=O)c1n[nH]c2ccccc12)Nc1ccccc1	134%	297%	-3%	57*	39*	2%
SMILES	Pf growth 48h	Pf growth 96h	SARS PLpro yeast	Shiga toxin inh	Cycloheximide cs	NS1 inh
COc1cc(C2NC(=O)CCC2[N+](=O)[O-])cc(OC)c1OC (stereo not drawn)	-20%	-6%	2%	-16	2	0%
Cc1cc2c3ccccc3ncn2n1	8%	40%	0%	-8	-5	-2%
CCOC(=O)Cc1csc(NC(=O)/C=C\c2ccccc2)n1	178%	?	-4%	53*	32*	.
O=c1oc(Nc2ccccc2Cl)nc2ccccc12	114%	55%	1%	31	23*	1%
Cc1nc(NC(=O)/C=C/c2ccccc2)sc1C(=O)Nc1ccc(Cl)cc1	?	43%	-9%	-14	-1	5%
CCC(C)NC(=O)C(=O)NCC1CCCN1CC (stereo not drawn)	15%	0%	2%	12	-4	.
O=C(COc1ccc([N+](=O)[O-])cc1)Nc1ccc(N2CCN(C(=O)c3ccco3)CC2)cc1	14%	5.2µM*	3%	-16	0	14%
Cc1cccc(Nc2nnc(SCC3CCCCO3)s2)c1 (stereo not drawn)	27%	?	-49%	49*	36*	-9%
CC1CCCC(NC(=O)CN2C(=O)c3cccnc3Oc3ccc(Cl)cc32)C1C (stereo not drawn)	?	24%	-11%	-1	7	0%
CC(C)[C@H](NC(=O)N1CC(=O)Nc2ccccc21)C(=O)N[C@@H](C(=O)O)c1ccccc1	6%	28%	-3%	-2	-2	6%
COc1ccc(Br)cc1S(=O)(=O)n1ccnc1C	-7%	94%	-1%	-7	2	12%
Cc1nc2ccccn2c1-c1ccnc(SCc2ccc(Cl)cc2)n1	5.9µM*	1.9µM*	1%	-5	1	0%
N#Cc1ccccc1NC(=O)c1cc(=O)c2ccccc2o1	95%	266%	-7%	59*	19	.
O=C(Nc1ccccc1O)c1ccc(C(=O)c2ccccc2)o1	8.3µM*	?	-7%	35*	27*	-13%
Cc1ccc(NC(=O)COC(=O)[C@@H]2CC(O)CN2S(=O)(=O)c2ccc3c(c2)OCCO3)cc1 (stereo partly drawn)	.	.	5%	.	.	.
NC(=O)c1sc2nc(-c3ccco3)ccc2c1N	148%	260%	-9%	110*	37*	-45%
CCOc1ccc(NC(=O)/C=C/c2ccccc2)c([N+](=O)[O-])c1	9.3µM*	8.3µM*	2%	29	25*	-3%
COc1ccc2cc(C#N)c(N3CCOCC3)nc2c1	6%	2%	15%	-3	-2	-11%
CCOC(=O)[C@H]1[C@H]2COc3ccc(Cl)cc3[C@@H]2N2C(=O)CN(Cc3ccc(Cl)cc3)C(=O)[C@@]12C	15µM*	?	-5%	.	.	.
COc1ccc(NC(=O)CCN2CCN(S(=O)(=O)c3ccc(Cl)cc3)CC2)cc1	?	.	0%	-3	0	-6%
Cc1ccc2nc(-c3ccc(N4C(=O)CC(N5CCCC(C)C5)C4=O)cc3)sc2c1 (stereo not drawn)	71%	41%	.	143*	70*	-10%
Cc1cccc(NC(=O)c2nc[nH]c2C(=O)N[C@@H](C)C(=O)OC(C)(C)C)c1	?	?	7%	3	4	-32%
CC(O)CNc1cnccn1 (stereo not drawn)	-5%	54%	5%	-5	5	.
CCOCC(=O)Nc1ccc(OCc2ccccc2)cc1	?	-1%	-3%	46*	35*	-9%
CS/C(N)=N/N=C/c1c(O)ccc2ccccc12	86%	74%	-5%	58*	29*	-56%
Cn1c(O)c(C=Nc2ccc(Br)cc2)c(=O)n(C)c1=O	-25%	?	4%	-11	-1	26%
